The full list was thinned out, with hits kept by preference.
Tg IFNy HTS: T. gondii growth inhibition under IFN-gamma; Toxoplasma gondii growth in IFN-gamma-treated host cells; stronger effect = lower value; activity change, negative = inhibition, % (concentration not given with the values); 69,000 compounds, 3.8% hits; in the data active = activity change below about -70%, passing the limit was not always enough;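 also: host cells are HeLa cells infected with Toxoplasma gondii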
Each line names hits and unclear results; the compound was inactive in the other large screens; ! = not active in a repeat.

COCCn1c2c(ccc1=O)CCN(C(=O)N1CCOCC1)CC2	none
COc1ccc(OCC(=O)N2CCC3(CC2)Nc2cc(C)ccc2-n2cccc23)cc1	none
O=C(Cn1ncc2c(N3CCCC3)ncnc21)Nc1ccc(OC(F)(F)F)cc1	none
Cc1ccc(CN2CCC3(CCC(=O)N3Cc3ccccc3)CC2)s1	none
COc1cc(C(F)(F)F)cc(C(F)(F)F)c1C(=O)NCc1cccs1	Tg IFNy HTS -81
Cc1ccc2c(c1)cc(C(=O)NCCc1nc3cc(C)c(C)cc3[nH]1)n2C	none
Cc1ccc2c(c1C)-n1cccc1C1(CCN(C(=O)CC3CCCC3)CC1)N2	Tg IFNy HTS -88
CCOC(=O)c1c(C)[nH]c2ccc3c(c12)CN1CCc2cc(OC)ccc2C1O3 (stereo not drawn)	none
N#C/C(=C1/SCC(c2ccccc2Cl)S1)n1ccnc1 (stereo not drawn)	none
Cc1ccc(N2CCC3(CC2)OCC(=O)N(C)C3C)nn1 (stereo not drawn)	none
COc1ccc(S(=O)(=O)Nc2ccc3c(c2)C(=O)N([C@H](C)CO)C[C@H](C)[C@@H](CN(C)S(=O)(=O)c2ccc(Cl)cc2)OCCCC[C@@H](C)O3)cc1	none
COc1cc2ncnc(Nc3ccc(F)c(Cl)c3)c2cc1OCCCN1CCOCC1	none
Cc1ccc(S(=O)(=O)N2CCC(c3nc(C(=O)N4CCCC4)c(C)o3)CC2)cc1C	none
Cc1cccc(Nc2nc(C(=O)NCc3ccc(N(C)C)cc3)nc3ccccc23)c1	Tg IFNy HTS -78.1
COc1ccccc1CN(Cc1ccc(-n2cccn2)cc1)C1CC1	none
CCc1noc(CCC(=O)N2CC(C(=O)N3CCN(c4ccccc4)CC3)C2)n1	none
CN1CCN(C(=O)NCc2nc(-c3cccc(F)c3)c(-c3ccccn3)[nH]2)CC1	none
COc1c(C)c2c(c(O)c1C/C=C(\C)CCC(=O)OCCN1CCOCC1)C(=O)OC2	Tg IFNy HTS -76
COc1cc2ncnc(Sc3ccc(Cl)cc3)c2cc1OC	none
S=C(NCCc1ccccn1)NC1CC2CCC1C2 (stereo not drawn)	none
Cn1cnc2cc(C(=O)Nc3ccc4c(c3)nc(C(F)(F)F)n4C)ccc21	none
COc1ccc(-c2nnc(-c3nc(Nc4cc(C)cc(C)c4)c4ccccc4n3)o2)cc1	Tg IFNy HTS -101
COc1ccc(-c2nc(N3CCN(c4ccc(OC)cc4)CC3)c3ccccc3n2)cc1	none
CCn1cc2c(n1)CN(Cc1ccco1)CC2COCC1CC1 (stereo not drawn)	none
COC(=O)[C@@H]1C[C@@H](N(C)C)CN1Cc1cccc(-n2nc(C)cc2C)c1	none
Cc1cc2nc(CCNC(=O)c3cnc(-c4ccc(Cl)cc4)nc3)[nH]c2cc1C	Tg IFNy HTS -95
CCCn1cnc(-c2nc(C(=O)NC3CC3)c3ccccn23)c1	none
CCc1ccc(-c2noc(-c3c(O)c4ccc(F)cc4n(CC)c3=O)n2)cc1	none
COc1cccc(CC(=O)N2CCC3(CC2)Nc2cc(OC)ccc2-n2cccc23)c1	none
O=C1N(Cc2ccccc2)C(=O)C2(CCN(Cc3ccsc3)CC2)N1CCc1ccccc1	none
CSc1sc(-c2nc(C)cs2)c(C)c1-c1ccn[nH]1	Tg IFNy HTS -85.6
FC(F)(F)c1ccc2c(c1)Nc1ccccc1S2	none
O=C(c1cn2c(n1)COCC2)N1CCN(c2ccc(Cl)cc2)CC1	none
CCOc1ccccc1C(=O)Nc1ccc(-c2nc(Cn3nc(C)c(C)c3C)c(C)o2)cc1	none
CCCCc1nc2cc(/C=C/C(=O)NO)ccc2n1CCN(CC)CC	Tg IFNy HTS -82
O=S(=O)(Cc1ccccc1)N1CC2CN(Cc3ccccc3)CC2C1 (stereo not drawn)	none
CCC(=O)NCc1ccccc1-c1ccc(F)cc1OC	none
Cc1ccc(SCCC(=O)c2ccc(Cl)cc2)cc1	none
Cc1ccc(S(=O)(=O)N(C)C)cc1NS(=O)(=O)c1cc(Cl)sc1Cl	none
CCOc1ccccc1Nc1nc(-c2nnc(-c3cccc(C)c3)o2)nc2ccccc12	none
CN1CC[C@@]2(CN(C3CCOC3)C[C@H]2c2ccccc2)C1=O (stereo partly drawn)	none
Cn1c(CNC(=O)c2ccc(Cl)cc2Cl)cc2ccccc21	none
O=C(CCCCCCC(=O)Nc1cccnc1)NO	Tg IFNy HTS -84
Cc1ccc2c(c1)NC1(CCN(S(=O)(=O)c3cc(C)ccc3C)CC1)c1cccn1-2	none
O=C1NC(CCCc2ccccc2)(C2CCNCC2)C(=O)N1Cc1cccnc1 (stereo not drawn)	none
COc1ccccc1Nc1nnns1	none
Cc1noc(C)c1CNC(=O)CSc1cn(C)c2ccccc12	none
CCN(CCOc1ccccc1F)C(=O)c1ccc(N(C)C)cc1	none
Cc1nc(-c2ccccc2)c(NC(=O)c2ccccc2)s1	none
O=c1c2ccccc2n(Cc2ccc(F)cc2)c2ccccc12	Tg IFNy HTS -80.8
NCCn1nc(C2CCN(C(=O)c3csc4c3CCCC4)C2)c2nccnc21 (stereo not drawn)	none
COc1ccc(CNc2ccc(Br)cc2)c(OC)c1OC	none
CC(C)NC(=O)N1CCCC1c1nnn2cc(C3CC3)ccc12 (stereo not drawn)	none
Cc1cc(Nc2ccc(Br)cc2)nc(-c2ccccc2O)n1	Tg IFNy HTS -85
Cc1ccc(S(=O)(=O)N(C)C[C@H]2Oc3cc(C#CC4CCCC4)ccc3S(=O)(=O)N([C@H](C)CO)C[C@H]2C)cc1	none
CCOC(=O)c1oc2ccccc2c1NC(C)=O	none
COc1ccc2c3c(n(C)c2c1)[C@H](CO)N(C(=O)Nc1ccc(F)cc1)CC31CCN(Cc2ccccn2)CC1	none
Cc1oc(-c2cccc(Cl)c2)nc1Cn1nnc(C(=O)Nc2cccc(Cl)c2)c1C	Tg IFNy HTS -86
CCc1nn(C)c(NC(=O)c2cccc(CN3CCCC3C)c2)c1CC (stereo not drawn)	none
Cc1ccc(S(=O)(=O)Nc2ccc3c(c2)CCC(=O)N3CC(C)C)cc1Cl	Tg IFNy HTS -93
CC(=O)OC[C@H]1O[C@@H](Sc2cccc3cccnc23)[C@H](OC(C)=O)[C@@H](OC(C)=O)[C@H]1OC(C)=O	none
COc1cccc(C(=O)N2CCc3c([nH]c4ccccc34)C2c2ccc(F)cc2)c1 (stereo not drawn)	none
CCc1ccccc1NC(=O)N1CCc2nc(-c3ccc(OC)c(OC)c3)sc2C1	none
CCN1c2cc(C)ccc2-n2cccc2C12CCN(C(=O)Nc1cc(Cl)ccc1OC)CC2	Tg IFNy HTS -115.5
Cc1nc2ccccn2c1-c1csc(NC(=O)c2ccc(Br)cc2)n1	Tg IFNy HTS -78
O=C(NCc1nnc2c(Cl)cc(C(F)(F)F)cn12)c1ccccc1	none
C=CCOC[C@@H]1CCC[C@]12CN(Cc1ccc(C)s1)CCO2	none
FC(F)(F)c1cc(-c2nnc(N3CCCC3)o2)cc(C(F)(F)F)c1	none
Cc1oc(-c2ccc(C(=O)NCCC(C)C)cc2)nc1CN1CCc2ccccc21	none
COc1cccc(Nc2nc(-c3nnc(-c4ccc(C)cc4)o3)nc3ccccc23)c1	none
COc1ccc([C@@H](C)NC(=O)c2cccc(C#CC(C)(C)O)c2)cc1	none
CN1CCO[C@@H]2CN(C(=O)c3ccc(F)c(F)c3)C[C@@H]2C1	none
Cc1ccc(C(=O)N2CCC3OCCCC3(COCC3CC3)C2)cn1 (stereo not drawn)	none
Cc1nonc1CN(C)C(=O)c1ccccc1NCc1cccs1	none
COCCN1C(=O)CCc2cc(NS(=O)(=O)c3ccc(C)c(F)c3)ccc21	none
CC(=O)Nc1ccc(S(=O)(=O)NCc2nc(-c3cccc(Cl)c3)oc2C)cc1	none
COCC12CCCOC1CCN(C(=O)C1=CCCC1)C2 (stereo not drawn)	Tg IFNy HTS -81
COc1ccccc1NC(=O)c1cccc(-c2cc3ccccc3oc2=O)c1	none
CC1=C(C(=O)Nc2cc(Cl)ccc2C)C2(CCN(S(C)(=O)=O)CC2)OC1=O	none
O=C(CN1C(=O)CCc2cc(S(=O)(=O)N3CCCC3)ccc21)Nc1cccc(F)c1	none
O=C(c1cncc(N2Cc3cnn(CCO)c3C2)n1)N1CCCCC1	none
